Screening results deposited in PubChem BioAssay by National Center for Advancing Translational Sciences (NCATS).
JMJD2E inh – inhibitors of human JMJD2E histone demethylase | B2RXH2 | JMJD2E catalytic domain, FDH-coupled NADH fluorescence (FDH is formaldehyde dehydrogenase) | Potency, µM (series often up to 57.1 µM), usual class: inhibitors | actives 1.6% (n = 230,000) | AID 2147; active = well fitted inhibition curve with a large enough effect, not every such curve was filed as active; inconclusive = small, poorly fitted or top-dose-only effect, or another doubt; inactive = no such curve, though single readings can be large or run the other way; note: nearly all actives have a fitted effect of over 50% in size
Target sequence (B2RXH2 1-337 limits assumed): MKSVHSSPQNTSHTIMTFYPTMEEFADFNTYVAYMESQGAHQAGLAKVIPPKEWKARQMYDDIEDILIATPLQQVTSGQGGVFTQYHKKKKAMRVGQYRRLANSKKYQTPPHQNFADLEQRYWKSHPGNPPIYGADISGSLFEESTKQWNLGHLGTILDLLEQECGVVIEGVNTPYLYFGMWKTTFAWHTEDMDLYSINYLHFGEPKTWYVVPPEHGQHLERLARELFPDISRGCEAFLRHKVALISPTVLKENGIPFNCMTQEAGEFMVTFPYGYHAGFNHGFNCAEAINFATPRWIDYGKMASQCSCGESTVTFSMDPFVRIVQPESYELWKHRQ
Coupling enz – counter-screen for Giardia aldolase inhibitors: coupling enzyme system | activity change, negative = inhibition, % at 58.2 µM, hits read low | actives 0.67% (n = 290,000) | AID 2472 | coupling enzyme system counterscreen, AmpLite Red fluorescence; in the data active = activity change below about -30%
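Activity here indicates interference with the coupling reaction, not aldolase inhibition. Compounds at 57.5 uM final met coupling enzymes for 10 min at RT; substrate and AmpLite Red detection followed, with a 525/598 nm fluorescence read after 20 min.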
Sfp PPTase inh – inhibitors of Bacillus subtilis Sfp phosphopantetheinyl transferase; actives 3.5% (n = 310,000); Q9F4F7; Potency, µM, hits mostly inhibitors; AID 1490; Biochemical Sfp PPTase activity, qHTS;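 note: the enzyme is Sfp with the accession as filed and its product quenches rhodamine fluorescence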
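Buffer: 50 mM Hepes-Na pH 7.6, 10 mM MgCl2, 0.01% Nonidet P-40, 0.01% BSA. Enzyme 15 nM, pre-exposed to compound 15 min; substrates then added and fluorescence change tracked over 30 min.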
Tau ThT inhib – tau fibrillization inhibition (ThT binding); P10636; recombinant tau K18 P301L, heparin-induced fibrillization, ThT fluorescence; Potency, µM (doses to about 57.4 µM), actives largely listed as inhibitors; actives 2.1% (n = 270,000); AID 1460; note: nearly all actives have a fitted effect of over 55% in size
Target sequence (P10636 561-689 P618L limits assumed): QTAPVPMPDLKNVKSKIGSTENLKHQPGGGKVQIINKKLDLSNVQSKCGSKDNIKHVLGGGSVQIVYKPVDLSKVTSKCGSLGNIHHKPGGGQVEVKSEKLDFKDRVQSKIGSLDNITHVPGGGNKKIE
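In this qHTS, human K18 P301L tau is incubated with compound and heparin for 6 hr at 37 C, and Thioflavin T fluorescence then reports fibril load.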
Tau fluor counter – counter-screen for tau fibril formation inhibitors; actives 0.93% (n = 280,000); tau K18 P301L Alexa594 fluorescence, heparin fibrillization; Potency, µM (titrated, usually from 57.7 µM); note: nearly all actives have a fitted effect of over 55% in size
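Human tau K18 P301L (15 uM unlabeled, 0.24 uM Alexa 594-labeled) in 100 mM sodium acetate pH 7 with 20 uM heparin, 6 hr at 37 C. ThT 30 uM added, 1 hr ambient; Alexa 594 FP and total fluorescence read at 555/632 nm.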
Tau FP inhib – blocks human tau fibril formation measured by polarization; P10636; K18 P301L tau heparin fibrillization, Alexa594 FP, 6 h; Potency, µM (titrated, usually from 57.7 µM), actives largely listed as inhibitors; actives 0.39% (n = 280,000); AID 1468; note: nearly all actives have a fitted effect of over 55% in size
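Heparin (20 uM) drove fibril formation of recombinant tau K18 P301L, 15 uM unlabeled with 0.24 uM Alexa 594 label, for 6 hr at 37 C in 100 mM sodium acetate pH 7. Fluorescence polarization (555/632 nm) read 1 hr after 30 uM ThT.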
Of the large screens only hits and unclear results are named; the others gave an inactive call; [ ] = remark or other dose. Sampled rows, rich in hits. Any-hit rate of the full collection: about 5.3%. Unless noted, calls come from the whole dose curve; as a rule, active = well fitted curve in the direction sought with a large enough effect; inconclusive = small, poorly fitted or top-dose-only effect, or another doubt; inactive = no such curve, though single readings can be large; an effect the other way counts as inactive or inconclusive.

Oc1ccc(/C=N/N2CCCCC2)cc1O	Sfp PPTase inh 50.1µM (no result: JMJD2E inh, Tau ThT inhib, Tau fluor counter, Tau FP inhib)
CCN(CC)c1ccc(N=CN2CCOCC2)cc1	none (no result: JMJD2E inh, Tau ThT inhib, Tau fluor counter, Tau FP inhib)
Brc1ccc(-c2ccc(/C=N/Nc3nncc(-c4ccccc4)n3)o2)cc1	Tau ThT inhib 2µM
COc1ccccc1NS(=O)(=O)c1cc(NC(=O)/C=C/c2cccs2)ccc1N1CCOCC1	Tau fluor counter inconclusive
CC(=O)NC(c1ccccc1)c1cc([N+](=O)[O-])c2cccnc2c1O (centres undefined)	JMJD2E inh 15.8µM, Sfp PPTase inh 2.24µM, Tau ThT inhib 10µM, Tau FP inhib inconclusive
Cc1ccccc1C(=O)Oc1ccc(-c2csnn2)cc1	Tau ThT inhib inconclusive
O=C(CN1CCN(c2nc(-c3ccc(Cl)cc3)cs2)CC1)NCc1ccco1	Tau ThT inhib inconclusive
Cc1ccccc1C(=O)Nc1ccc(S(=O)(=O)N2CCC(c3nc4ccccc4s3)CC2)cc1	none (no result: JMJD2E inh, Coupling enz, Sfp PPTase inh)
CCOc1ccccc1NC(c1nnc(-c2ccccc2)o1)c1ccc(F)cc1Cl (centres undefined)	none (no result: JMJD2E inh, Coupling enz, Sfp PPTase inh)
COc1ccccc1CNC(=O)/C=C/c1ccc(Br)o1	Sfp PPTase inh 10µM, Tau ThT inhib inconclusive
COC/C=C/C1=CC2=CC(=O)C(C)(OC(=O)c3ccco3)C(=O)C2=CO1 (centres undefined)	JMJD2E inh inconclusive, Sfp PPTase inh 56.2µM, Tau ThT inhib 25.1µM, Tau fluor counter inconclusive, Tau FP inhib inconclusive
O=C1C[C@@H](O)[C@@H](O)[C@H]2[C@@H]3C(=O)N(c4cccc(Oc5ccccc5)c4)C(=O)[C@@H]3CC[C@H]12	none (no result: JMJD2E inh)
O=[N+]([O-])c1cc(C(F)(F)F)cc([N+](=O)[O-])c1NCCNC(=S)Nc1ccc(Cl)c(Cl)c1	Tau ThT inhib inconclusive, Tau fluor counter 5.62µM[quencher], Tau FP inhib inconclusive
Cc1ccc(CCNC(=O)c2c[nH]c3ccc(S(=O)(=O)Nc4cccc(C(F)(F)F)c4)cc3c2=O)cc1	Tau ThT inhib inconclusive, Tau fluor counter inconclusive, Tau FP inhib 7.94µM (no result: JMJD2E inh, Coupling enz, Sfp PPTase inh)
CCS(=O)(=O)Nc1cccc(C2=NN(S(=O)(=O)c3ccccc3)C(c3ccco3)C2)c1 (centres undefined)	Sfp PPTase inh inconclusive, Tau fluor counter inconclusive (no result: Tau ThT inhib)
Cc1ccc(NC(=O)C[n+]2ccn(C3=C([O-])c4ccccc4C3=O)c2)cc1	Tau ThT inhib inconclusive
CCCOC(=O)c1ccc(NC(=O)/C=C/c2cccs2)cc1	JMJD2E inh inconclusive, Sfp PPTase inh inconclusive, Tau fluor counter 14µM[quencher], Tau FP inhib inconclusive
COc1ccccc1N1CCN(C(c2cc3ccc(C)cc3[nH]c2=O)c2nnnn2C2CCCC2)CC1 (centres undefined)	JMJD2E inh inconclusive, Coupling enz -34.3, Sfp PPTase inh 39.8µM, Tau ThT inhib inconclusive
CC(O)/C=C/c1cccc[n+]1C (centres undefined)	JMJD2E inh 7.9µM, Tau ThT inhib inconclusive
Cc1ccc(NC(=O)C2CCN(S(=O)(=O)c3ccc4[nH]c(=O)ccc4c3)CC2)cc1C	none (no result: JMJD2E inh, Coupling enz, Sfp PPTase inh)
CCN1CCN(Cc2ccc(NC(=O)c3cc(NC(=O)c4ccno4)cc(OC)c3)cc2C(F)(F)F)CC1	none
O=S(=O)(Nc1ccc(C(F)(F)F)cc1)c1ccc2c(c1)OCCO2	Tau fluor counter inconclusive, Tau FP inhib inconclusive (no result: JMJD2E inh, Coupling enz, Sfp PPTase inh)
Cc1c(Cl)sn(-c2ccc(Cl)cc2)c1=O	Sfp PPTase inh 0.708µM, Tau ThT inhib 14.1µM, Tau FP inhib inconclusive
NC(=O)Cn1c(=O)n(C2CCCCC2)c(=O)c2c3c(sc21)CCCCC3	Sfp PPTase inh 50µM, Tau FP inhib inconclusive
CCN1C(=O)[C@H]2[C@H]3[C@H](O)[C@H](O)C/C(=N/OCC(C)C)[C@@H]3CC[C@@H]2C1=O	none (no result: JMJD2E inh)
Cc1ccc(N/N=C2\CC(=O)c3ccccc32)cc1Cl	JMJD2E inh 22µM, Tau ThT inhib 7.1µM, Tau fluor counter inconclusive, Tau FP inhib inconclusive
CC(=O)c1c(N2CCOCC2)nc2ccc(Br)cc2c1-c1ccccc1	none (no result: Tau ThT inhib)
CC/C=C\C/C=C\C/C=C\C/C=C\C/C=C\CCCCCC(=O)O	Sfp PPTase inh inconclusive
